Data: PubChem BioAssay (NCI)
Compounds without any hit were thinned out: in the full panel of roughly 83,000, 20% have a hit.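 Assay: single dose, 48 h. Readout: percent growth (0 = no net growth; negative = cell death). Active: <10.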 A number with no mark means an inactive call. The source made the active and inactive calls.

Legend:
Experiment in all cases: NCI-60 one-dose screen, 48 h (100 = growth as untreated, 0 = no growth, -100 = all killed)
Conditions in all cases: 10 µM unless noted
SK-MEL-2 melanoma = test system: SK-MEL-2 melanoma
EKVX NSCLC = test system: EKVX NSCLC
SN12C renal = test system: SN12C renal
UO-31 renal = test system: UO-31 renal
TK-10 renal = test system: TK-10 renal
ACHN renal = test system: ACHN renal
CAKI-1 renal = test system: CAKI-1 renal
A498 renal = test system: A498 renal
CCRF-CEM leukemia = test system: CCRF-CEM leukemia
MOLT-4 leukemia = test system: MOLT-4 leukemia
SR leukemia = test system: SR leukemia
OVCAR-8 ovarian = test system: OVCAR-8 ovarian
OVCAR-5 ovarian = test system: OVCAR-5 ovarian
OVCAR-4 ovarian = test system: OVCAR-4 ovarian
SK-OV-3 ovarian = test system: SK-OV-3 ovarian
OVCAR-3 ovarian = test system: OVCAR-3 ovarian
HS 578T breast = test system: HS 578T breast
NCI/ADR-RES ovarian = test system: NCI/ADR-RES ovarian

| Compound | growth (SK-MEL-2 melanoma) | growth (EKVX NSCLC) | growth (SN12C renal) | growth (UO-31 renal) | growth (TK-10 renal) | growth (ACHN renal) | growth (CAKI-1 renal) | growth (A498 renal) | growth (CCRF-CEM leukemia) | growth (MOLT-4 leukemia) | growth (SR leukemia) | growth (OVCAR-8 ovarian) | growth (OVCAR-5 ovarian) | growth (OVCAR-4 ovarian) | growth (SK-OV-3 ovarian) | growth (OVCAR-3 ovarian) | growth (HS 578T breast) | growth (NCI/ADR-RES ovarian) |
| --- | --- | --- | --- | --- | --- | --- | --- | --- | --- | --- | --- | --- | --- | --- | --- | --- | --- | --- |
| CCC(=O)Nc1ccc(-c2nc(-c3cccc(OC)c3)c(-c3ccnc(Br)c3)[nH]2)cc1 | 70.2% | 64.6% | 68.3% | 53.9% | 90.4% | 60.3% | 57.1% | 50.5% | 37.1% | 44.6% | 25.3% | 58.2% | 87% | 46.8% | 101% | 65.4% | 39.2% | 67.9% |
| CCCCC[C@H](O)C/C=C1/C(=O)C=C[C@@H]1C/C=C\CCCC(=O)O | 79.6% | 100% | 52.3% | 81.9% | 111% | 83.2% | 80.7% | 109% | 14.9% | 43.2% | 15.8% | 33.7% | 152% | 77.8% | 118% | 22.2% | 95.6% | 54.4% |
| O=C(O)c1cn(C2CC2)c2cc(N3CCN(C(=O)Nc4nc(-c5ccc(Cl)cc5)cs4)CC3)c(F)cc2c1=O | -18.9% (active) | 19.6% | 7.2% (active) | 2.13% (active) | 21.8% | 6.02% (active) | 17.1% | -3.82% (active) | 13.6% | 2.05% (active) | 11.2% | 7.37% (active) | 27.5% | 23.7% | -2.39% (active) | 5.86% (active) | 35.5% | 38.1% |
| O=[N+]([O-])c1ccc(Oc2nc(Nc3ccc(O[C@H]4CO[C@H]5[C@@H]4OC[C@@H]5O)c(Cl)c3)ncc2F)c(Cl)c1 | 21.7% | 43.8% | 15.9% | -9.77% (active) | 44.5% | 19.3% | 7.81% (active) | -2.07% (active) | 25.1% | -3.69% (active) | 10.5% | 32.5% | 43.2% | 34.4% | 9.64% (active) | 31.1% | -2.68% (active) | 81.3% |
| COC(=O)C(Cc1ccccc1)NC(=O)NC(=O)NC(=O)CI (centres undefined) | 94.9% | 103% | 17.2% | 34.7% | 75.9% | 75.7% | -69.3% (active) | 124% | -50.8% (active) | -30.7% (active) | -41.6% (active) | 81.8% | 95.9% | 57.7% | 112% | -49.2% (active) | 111% | 71.5% |
| CC/C=C\C[C@@H](O)C/C=C1/C(=O)C=C[C@H]1C/C=C\CCCC(=O)OC | 77.9% | 88.2% | -29.5% (active) | 16.9% | 31.1% | 26.8% | 17.9% | 97.4% | -9.05% (active) | -4.62% (active) | -17.5% (active) | -6.75% (active) | 54.1% | 44.9% | 99.3% | -2.32% (active) | 21% | 10.6% |
| COC(=O)Nc1ccc(-c2nc(-c3cccc(OC)c3)c(-c3ccnc(Br)c3)[nH]2)cc1 | 72.1% | 55.5% | 67% | 38.6% | 77.9% | 53.4% | 52% | 48.4% | 34.9% | 30.9% | 3.64% (active) | 48% | 85.6% | 51.5% | 88.1% | 70.2% | 33.4% | 45.2% |
| N#CC1=C(N)Oc2c(sc3c(Br)cccc23)C1c1ccc([N+](=O)[O-])cc1 (centres undefined) | 39.6% | 58.9% | 13.5% | 34.6% | 71.9% | 26.8% | 27.1% | -11.8% (active) | 10% | 5.93% (active) | -8.87% (active) | 25.3% | 31.1% | 39.8% | 34% | 3.67% (active) | 10.8% | -26.9% (active) |
